Among all 5,500 compounds or so, about 2,000 (36%) were called active. Inconclusive results (about 18%) are left out. Cut-off read from the data, not from the text of the source: active = normalized growth mostly below about 0.91 (no sharp cut-off); inconclusive = no clear call, values can overlap the other calls; inactive = mostly above about 0.92. The list shows a part of the results.
Assay: chemical genetic growth profiling, strain panel (AID 1159580);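 note: tested at 20 µM; growth read once vehicle control cultures reached saturation at 30 °C; 1 = growth at the plate median or of vehicle wells; lower values mean less growth of the strain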
Settings: S. cerevisiae deletion strains, growth OD

Measured: normalized growth

O=C1c2c(O)cc(O)cc2OC(c2ccc(O)c(O)c2)C1O (stereo unspecified)
inactive: locus YAL013W, strain DEP1, hits give low values 1.03 | locus YAL040C, strain CLN3, hits give low values 1.04 | locus YCL061C, strain MRC1 (second series), hits give low values 0.999 | locus YDR150W, strain NUM1, hits give low values 0.987 | locus YDR363W, strain ESC2, hits give low values 1 | locus YER002W, strain NOP16, hits give low values 0.998 | locus YMR307W, strain GAS1, hits give low values 1.01 | locus YNL175C, strain NOP13, hits give low values 0.99 | locus YNL197C, strain WHI3, hits give low values 0.977 | locus YNL224C, strain SQS1, hits give low values 0.993 | locus YOR083W, strain WHI5 (second series), hits give low values 0.991

Reference: PubChem BioAssay AID1159580 (chemical genetic matrix, 2015)
